Test systems include SR leukemia; RPMI-8226 leukemia; OVCAR-8 ovarian; OVCAR-5 ovarian; OVCAR-4 ovarian; SK-OV-3 ovarian; IGROV1 ovarian; OVCAR-3 ovarian; HS 578T breast; NCI/ADR-RES ovarian; T-47D breast; BT-549 breast; MDA-MB-435 melanoma; SW-620 colon; MCF7 breast; HCT-116 colon; HCC-2998 colon; KM12 colon.
Test in all cases: NCI-60 one-dose screen, 48 h (100 = growth as untreated, 0 = no growth, -100 = all killed)
Common to all, as to conditions: 10 µM unless noted

This is part of a sample that, as a whole, favours compounds with a hit. Of some 83,000 tested, about 20% had one in any assay.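 Plates (96-well) were seeded with cells, treated with compound at one concentration, and incubated for 48 hours before percent growth was determined.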 Unmarked numbers belong to inactive results. Activity calls are given as the source filed them. Rule for the calls: active = growth percent below 10; inactive = the rest.

`O=C1c2ccccc2C(=O)c2cc(Cn3c[n+](Cc4ccc5ccccc5c4)c4ccccc43)ccc21`: the growth was 38.1% in the test on SR leukemia; 2.45% (active) in the test on RPMI-8226 leukemia; 41.4% with OVCAR-8 ovarian; 59.3% in the test on OVCAR-5 ovarian; 47.2% in the test with OVCAR-4 ovarian; 83.2% with SK-OV-3 ovarian. The growth is 3.66% (active) in the test on IGROV1 ovarian; 34.9% in the test on OVCAR-3 ovarian; 62.2% in the test on HS 578T breast; 91.1% in the test on NCI/ADR-RES ovarian; 41.2% in the test with T-47D breast; 47% in the test on BT-549 breast. For the same compound, the growth was 38.4% in the test with MDA-MB-435 melanoma; 64.4% in the test with SW-620 colon; 39.9% in the test with MCF7 breast; 41.2% with HCT-116 colon; 46.2% with HCC-2998 colon; 25.5% with KM12 colon.
As for `O=C(Nc1ncc(Cc2ccccc2)s1)c1ccc2c(c1)OCCO2`, the growth in the test on SR leukemia was 5.84% (active); with RPMI-8226 leukemia, 14.6%; in the test with OVCAR-8 ovarian, 19%; in the test with OVCAR-5 ovarian it was 28.5%; in the test on OVCAR-4 ovarian, 46.3%; in the test with SK-OV-3 ovarian, 25%. For the same compound, the growth in the test with IGROV1 ovarian is 23.4%; in the test with OVCAR-3 ovarian, -11.3% (active); in the test with HS 578T breast it was 25.1%; in the test with NCI/ADR-RES ovarian, 7.95% (active); in the test on T-47D breast, 36%; with BT-549 breast, 36.1%. For the same compound, the growth with MDA-MB-435 melanoma was -4.27% (active); in the test with SW-620 colon, 35.2%; in the test on MCF7 breast, 10.8%; in the test on HCT-116 colon it was 9.23% (active); in the test with HCC-2998 colon, 13.3%; in the test on KM12 colon it was 9.34% (active).
`CCOC(=O)c1cc(C(=O)c2cc(OC)cc(OC)c2)n2ncccc12`: the growth in the test on SR leukemia was 32.3%; in the test on RPMI-8226 leukemia, 28.9%; in the test with OVCAR-8 ovarian, 38.2%; in the test with OVCAR-5 ovarian, 92.2%; in the test with OVCAR-4 ovarian, 71.4%; in the test on SK-OV-3 ovarian it was 19.6%. Further, the growth in the test with IGROV1 ovarian was 56.4%; in the test on OVCAR-3 ovarian it was 0.928% (active); in the test on HS 578T breast it was 31.5%; in the test on NCI/ADR-RES ovarian it was 7.11% (active); in the test with T-47D breast it was 32.9%; with BT-549 breast, 18.4%. Besides, the growth in the test on MDA-MB-435 melanoma is 1.18% (active); with SW-620 colon, 18.4%; in the test with MCF7 breast, 24.8%; with HCT-116 colon it was 13.5%; with HCC-2998 colon, 66.7%; in the test with KM12 colon, 27.8%.
For the compound `c1ccc(Cn2cc3c(c2)-c2nc(Nc4ccccc4)ncc2CC3)cc1`, the growth with SR leukemia is 114% [100 µM]; in the test on RPMI-8226 leukemia, 88.2% [100 µM]; in the test on OVCAR-8 ovarian, 67.5% [100 µM]; with OVCAR-5 ovarian, 82.8% [100 µM]; in the test on OVCAR-4 ovarian, 63.3% [100 µM]; with SK-OV-3 ovarian it was 63.1% [100 µM]. The growth is 62.9% [100 µM] with IGROV1 ovarian; 85.9% [100 µM] in the test with OVCAR-3 ovarian; 68.9% [100 µM] with HS 578T breast; 83.9% [100 µM] with NCI/ADR-RES ovarian; 74.3% [100 µM] in the test with T-47D breast; 87.6% [100 µM] in the test on BT-549 breast. For the same compound, the growth is 96% [100 µM] in the test on MDA-MB-435 melanoma; 92% [100 µM] in the test on SW-620 colon; 70.5% [100 µM] with MCF7 breast; 80.6% [100 µM] in the test with HCT-116 colon; 99.9% [100 µM] in the test on HCC-2998 colon; 87% [100 µM] with KM12 colon.
On to `COc1cc2c(c(OC)c1OC)CCC(c1cccc(C(=O)Nc3ccccc3Br)c1)O2` (centres undefined), for which the growth was 75.6% in the test with SR leukemia; 83% with RPMI-8226 leukemia; 80.1% in the test with OVCAR-8 ovarian; 90.6% with OVCAR-5 ovarian; 85.3% with OVCAR-4 ovarian; 81% in the test with SK-OV-3 ovarian. Besides, the growth in the test on IGROV1 ovarian was 89.2%; in the test on OVCAR-3 ovarian, 100%; in the test on HS 578T breast, 86.2%; in the test on NCI/ADR-RES ovarian, 99.2%; in the test on T-47D breast, 68.6%; with BT-549 breast, 69.6%. Besides, the growth with MDA-MB-435 melanoma is 94%; in the test with SW-620 colon, 99.6%; in the test with MCF7 breast it was 91.8%; in the test on HCT-116 colon, 74.7%; in the test with HCC-2998 colon, 90%; with KM12 colon it was 101%.
`CS(=O)(=O)c1cccc(Nc2ncc3cc(-c4ccccc4Cl)ccc3n2)c1`: the growth is 0.145% (active) in the test with SR leukemia; 1.72% (active) with RPMI-8226 leukemia; 11.3% with OVCAR-8 ovarian; 32.2% with OVCAR-5 ovarian; 39% in the test with OVCAR-4 ovarian; -2.26% (active) in the test on SK-OV-3 ovarian. In addition, the growth with IGROV1 ovarian is 4.09% (active); in the test with OVCAR-3 ovarian it was 22.1%; with HS 578T breast, 3.45% (active); in the test with NCI/ADR-RES ovarian, -1.15% (active); in the test with T-47D breast, 11.1%; in the test on BT-549 breast it was 10.3%. Further, the growth with MDA-MB-435 melanoma was -28.3% (active); with SW-620 colon it was 15.7%; in the test on MCF7 breast, 21.4%; in the test with HCT-116 colon, -5.46% (active); with HCC-2998 colon, 33.3%; in the test with KM12 colon, 21.5%.
Consider `O=C(/C=C/c1ccc(Cl)cc1)c1ccc(Nc2ccnc3cc(Cl)ccc23)cc1`, for which the growth was -17% (active) in the test on SR leukemia; -41.9% (active) in the test with RPMI-8226 leukemia; 85.2% with OVCAR-8 ovarian; 84.6% in the test on OVCAR-5 ovarian; 94.7% in the test with OVCAR-4 ovarian; 112% in the test with SK-OV-3 ovarian. Besides, the growth was 57% in the test with IGROV1 ovarian; 86.5% in the test on OVCAR-3 ovarian; 102% with HS 578T breast; 83.5% in the test on NCI/ADR-RES ovarian; 96.4% in the test with T-47D breast; 145% in the test on BT-549 breast. For the same compound, the growth in the test on MDA-MB-435 melanoma is 64.8%; with SW-620 colon, 60.7%; in the test on MCF7 breast, 78.6%; in the test with HCT-116 colon it was 16.9%; in the test with HCC-2998 colon, 88.1%; in the test on KM12 colon, 50%.
Turning to `C#CCOc1cccc(Nc2ncnc3c(NC(=O)CCl)cccc23)c1`, the growth is -39.4% (active) in the test with SR leukemia; -40.2% (active) in the test with RPMI-8226 leukemia; -0.718% (active) in the test with OVCAR-8 ovarian; 67.6% in the test with OVCAR-5 ovarian; -27% (active) with OVCAR-4 ovarian; 81.7% with SK-OV-3 ovarian. Besides, the growth in the test with IGROV1 ovarian was -58.9% (active); with OVCAR-3 ovarian, -79% (active); with HS 578T breast, 50.6%; in the test with NCI/ADR-RES ovarian it was 18.8%; with T-47D breast, -31.4% (active); in the test with BT-549 breast it was 23%. Also, the growth in the test on MDA-MB-435 melanoma was 26.4%; with SW-620 colon, 1.15% (active); in the test on MCF7 breast it was 10.9%; with HCT-116 colon, 2.88% (active); with HCC-2998 colon, 91.8%; in the test with KM12 colon, 28.6%.
